# Experimental data published in PubChem BioAssay AID440 (NMMLSC, 2006).
# Hit rate of the full screen: of about 24,000 compounds, about 180 (0.75%) were called active. For the sample, actives were picked, then their nearest neighbours and some compounds at random. Values without a mark were called inactive. Cut-off read from the data, not from the text of the source: active = inhibition above about 30%; inconclusive = no clear call, values can overlap the other calls; inactive = below that.
# Molecular target: fMet-Leu-Phe receptor (Homo sapiens) (UniProt P21462)
# Experiment: small molecules displacing FPR fluorescent ligand – cell-based, FPRL1 counter-screen, flow cytometry, primary screen (AID 440);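 note: 0% = buffer wells and 100% = receptor blocker peptide wells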
# Settings: FPR-expressing cells, fluorescent ligand binding, active compounds read high, concentration not given here
# Sequence of fMet-Leu-Phe receptor (Homo sapiens) (P21462 whole entry, looked up): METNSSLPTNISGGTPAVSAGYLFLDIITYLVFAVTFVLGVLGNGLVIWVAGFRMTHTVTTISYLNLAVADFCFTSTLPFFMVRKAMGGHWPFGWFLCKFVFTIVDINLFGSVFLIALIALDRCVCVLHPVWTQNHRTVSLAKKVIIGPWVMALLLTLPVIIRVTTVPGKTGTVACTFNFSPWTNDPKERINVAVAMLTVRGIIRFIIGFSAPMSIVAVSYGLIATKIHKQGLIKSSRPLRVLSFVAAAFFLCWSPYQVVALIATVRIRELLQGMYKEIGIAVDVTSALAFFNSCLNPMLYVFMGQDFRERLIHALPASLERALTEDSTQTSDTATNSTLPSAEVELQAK
row,Structure (SMILES),inhibition
1,Cc1cnc(C(=O)OCC(=O)Nc2ccc(Cl)cc2Cl)cn1,-2.2%
2,O=C(NCCc1ccc(Cl)cc1)C1CC(=O)N(C2CCCCC2)C1 (stereo not given),-0.9%
3,Cc1cc(N2C(=O)C(=O)/C(=C(/O)c3ccc(Cl)cc3)C2c2cccc(Br)c2)no1 (stereo not given),3.2%
4,CCOC(=O)c1ccc(CS(=O)c2ccc(Cl)cc2)o1 (stereo not given),-1.1%
5,Cc1nc2ccc(S(=O)(=O)NCC(=O)NCCN3CCCCC3C)cc2s1 (stereo not given),-4.2%
6,CCC(C(=O)Nc1ncccn1)(C(F)(F)F)C(F)(F)F,-1.6%
7,CC1CCN(c2oc(-c3ccccc3F)nc2C#N)CC1,-10.3%
8,CCOC(=O)N1CCN(C(=O)CSc2nnc(-c3c[nH]c4ccccc34)n2CCOC)CC1,8.4%
9,O=C(CS(=O)(=O)c1cn(Cc2ccc(Cl)cc2)c2ccccc12)N1CCOCC1,15%
10,Cc1cc(Nc2ccc(Br)cc2F)n2ncnc2n1,-4.7%
11,CCN(CC)S(=O)(=O)N1CCC(C(=O)NC(C)CCc2ccccc2)CC1 (stereo not given),-9.4%
12,COc1cc2c(cc1NC(=O)CN1CCN(S(=O)(=O)c3ccc(F)cc3)CC1)oc1ccccc12,2.8%
13,CCCCc1nc2c(=O)[nH]c3ccccc3c2o1,-2.1%
14,Cc1ccc(C)c(S(=O)(=O)n2cnc3ccccc32)c1,-0.2%
15,O=C(O)Cc1ccc(NC(=O)C2CCCCC2C(=O)O)cc1 (stereo not given),-9.4%
16,O=C1C(=O)N(CCN2CCOCC2)C(c2ccccn2)/C1=C(/O)c1ccc(Cl)cc1 (stereo not given),13.6%
17,CN1CCN(CCCNC(=O)c2cc3c(=O)oc4ccccc4c3s2)CC1,-0.9%
18,O=C(C1=C(O)C(=O)N(Cc2ccccc2)C1c1ccco1)c1ccco1 (stereo not given),43.1% (active)
19,COc1ccc(/C(O)=C2/C(=O)C(=O)N(CC3CCCO3)C2c2ccc(OC)c(OC)c2)cc1 (stereo not given),0.3%
20,COc1ccc(C(=O)NC(=O)CSc2nnc(-c3ccco3)n2-c2ccccc2)cc1,-1.4%

row,Structure (SMILES),inhibition
1,c1ccc(COc2nsnc2N2CCOCC2)cc1,-1.9%
2,O=C(O)C1CCCCC1C(=O)Nc1ccc(Cl)cc1 (stereo not given),-10.1%
3,COc1cc(C2C(C(=O)c3ccc(C)o3)=C(O)C(=O)N2Cc2cccnc2)ccc1O (stereo not given),40.6% (active)
4,O=C(C1=C(O)C(=O)N(Cc2ccccc2)C1c1cccnc1)c1ccco1 (stereo not given),36% (active)
5,Cc1nc(CNS(=O)(=O)c2cccnc2)cs1,1.9%
6,CCOC(=O)N1CCC(NC(=O)Cn2cc3c(n2)CCCCC3)CC1,0%
7,CCOc1ccc(OCC)c(NC(=O)CN(C)S(=O)(=O)c2cccc3nsnc23)c1,-0.8%
8,CCOc1ccc(CC(=O)Nc2ccc(S(=O)(=O)Nc3cc(C)on3)cc2)cc1OCC,-0.6%
9,CCOC(=O)c1oc2c(CN3CCN(C)CC3)c(O)ccc2c(=O)c1-c1ccc(Br)cc1,-5.9%
10,CCCC(=O)C1=C(N(C)c2ccccc2)CC(C)(C)C(C(=O)OC)C1=O (stereo not given),1.9%
11,COc1ccc(Cn2nnc3c(=O)[nH]c(C4CCN(C(=O)c5ccccc5Cl)CC4)nc32)cc1,-0.8%
12,Cc1cc(C)cc(N(CC(=O)NCC2CCCO2)S(=O)(=O)c2c(C)noc2C)c1 (stereo not given),3.2%
13,COC(=O)c1cc(S(=O)(=O)NC2CCN(Cc3ccccc3)CC2)cn1C,-4.4%
14,CCOC(=O)c1sc(=S)n2c1[nH]c(=O)c1ccc(C(=O)OC)cc12,35.8% (active)
15,N#CCCN1CCN(S(=O)(=O)c2ccc(S(=O)(=O)N3CCCC3)cc2)CC1,-3.3%
16,CCCS(=O)(=O)N1CCC(C(=O)NCCCN(C)Cc2ccccc2)CC1,-2.3%
17,Cc1ccc(NC(=O)c2nc[nH]c2C(=O)N2CCCCC2)c(C(=O)c2ccccc2)c1,-3.6%
18,Clc1ccc(Cc2nn3c(-c4ccncc4)nnc3s2)cc1,46.7% (active)
19,CCOC(=O)N1CCN(C(=O)c2cc3c(-c4ccc(Cl)cc4)nn(C)c3s2)CC1,8.5%
20,COCCOC(=O)C1=C(C)NC(=O)CC1c1cc2c(cc1Br)OCO2 (stereo not given),-1.8%

row,Structure (SMILES),inhibition
1,CC(C)OC(=O)c1cc(NC(=O)C2C3CCC(O3)C2C(=O)O)cc(C(=O)OC(C)C)c1 (stereo not given),39.8% (active)
2,COc1cccc(-n2cc(C(=O)O)c3ccccc3c2=O)c1,-2.1%
3,Cc1cccc(-n2nc3c(c2NC(=O)c2ccc(Br)o2)CSC3)c1C,6.4%
4,Cc1cc(N2C(=O)C(=O)/C(=C(/O)c3ccccc3)C2c2cccc(Br)c2)no1 (stereo not given),-1.3%
5,CCOc1ccccc1C(=O)NCCCn1ccnc1,-3.4%
6,O=c1c(-c2ccc3c(c2)OCCO3)c(C(F)(F)F)oc2cc(O)cc(O)c12,-6.7%
7,O=C(CN1C(=O)C2C3C=CC(C3)C2C1=O)NCC1COc2ccccc2O1 (stereo not given),-0.7%
8,Cc1cc(C)c(C#N)c(SCS(=O)c2ccc(C(C)(C)C)cc2)n1 (stereo not given),-4.1%
9,CCCCOCCCNC(=O)c1ccccc1OCC,1.4%
10,N#CCCN1CCN(S(=O)(=O)c2ccc(S(=O)(=O)NC3CC3)cc2)CC1,-1.2%
11,O=C(OCc1ccccc1F)c1ccc2c(c1)OCCO2,3.6%
12,CCOC(=O)Cn1c2c(c(-c3ccccc3OC)cc1=O)CCCC2,10.1%
13,O=C(C1CCN(S(=O)(=O)c2cccs2)CC1)N1CCCCCC1,2.5%
14,Cc1cc(=O)oc(C)c1C(=O)NCc1ccc(F)cc1,-12.6%
15,CCOC(=O)c1ccn(-c2nc(-c3ccco3)cc(C(F)(F)F)n2)n1,5.4%
16,c1ccc(Cc2nn3c(Cn4cnc5ccccc54)nnc3s2)cc1,4.2%
17,Fc1ccc2nc(Nc3nc4c(s3)CCCC4)sc2c1,-14.3%
18,Cn1c(C(=O)N2CCC(C(N)=O)CC2)cc2c(=O)n(C)c3ccccc3c21,-1%
19,O=c1c(-c2ccccc2)coc2c(CN3CCOCC3)c(O)ccc12,-5.5%
20,CCN(Cc1ccccc1)C(=O)CSc1nc(C)cc2c1C(=O)OC2,2%
